66 compounds from PubChem BioAssay AID504834 (National Center for Advancing Translational Sciences (NCATS), 2011) can be followed below.

In all, about 320,000 compounds went through this assay and about 22,000 (6.9%) were called active. Entries that show only a call come without a potency. Inconclusive results (about 27%) are left out. The call rests on the fitted dose curve; in most records, active means well fitted inhibition curve with a large enough effect; inconclusive means small, poorly fitted or top-dose-only effect, or another doubt; inactive means no such curve, though single readings can be large or run the other way. For the sample, actives were picked, then their nearest neighbours and some compounds at random.
Potency means the concentration at half of the fitted maximal effect.

The nature of the experiment: Primary qHTS for delayed death inhibitors of the malarial parasite plastid, 96 hour incubation. As to conditions: P. falciparum luciferase reporter growth; series mostly up to 28.7 µM. Put shortly: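 Luminescence readout: decreased luciferase signal marks inhibited growth of reporter-expressing P. falciparum in infected red cells (2% hematocrit, 0.05% parasitemia final), exposed to compound two generations (96 h, 37 C, 5% CO2).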
In general terms: Quantitative high-throughput screening tests each substance at several concentrations.
For the compound `Cc1ccc(C(=O)NNC(=O)C(C)Oc2ccc3ccccc3c2)o1` (stereo unspecified), the Potency entry is “inactive”.
The result for `CCn1cc(C(=O)N[C@@H](C)C(=O)NCCO)c(=O)c2cc3c(cc21)OCO3` reads “inactive”.
For `CNS(=O)(=O)c1cccc(C(=O)NCC2CCCCC2)c1`, the Potency result was “inactive”.
The result for `CCn1ccnc1CN(C)C(=O)c1cc(COc2ccc(Cl)cc2OC)on1` reads 3.7 µM (active); that for `CC(=O)Nc1ccc(NC(=O)CCCNC(=O)c2ccc(Cl)cc2)cc1`, “inactive”.
On to `O=C(NCC(c1ccco1)N1CCc2ccccc2C1)c1ccccc1Cl` (stereo unspecified), for which the Potency result is “inactive”.
The result for `O=C(CCc1nc2ccccc2c(=O)[nH]1)OCC(=O)c1cccc(Cl)c1` reads “inactive”.
For the compound `O=S(=O)(/C=C/c1ccccc1)N1CCNCC1`, the Potency result is “inactive”.
As for `CCOc1ccc(S(=O)(=O)Nc2ccc(C(=O)NCCCN3CCCC3=O)cc2)cc1`, the Potency entry was “inactive”.
The result for `C=CCN1CCN(C(=O)CCCc2ccccc2)CC1` reads “inactive”; that for `Cn1ccc(=Nc2ccc(NC(=O)c3ccc(N=c4ccn(C)c5ccc([N+](=O)[O-])cc45)cc3)cc2)cc1`, 0.165 µM (active).
The result for `Cc1ccc2c(C)c(C(=O)N(C)Cc3ccncn3)oc2c1C` reads “inactive”; that for `COc1ccccc1NC(=O)COC(=O)Cc1ccc(S(=O)(=O)N2CCCCC2)s1`, “inactive”; that for `Cc1cnc(C)c(N2CCN(C(=O)C3CCC(=O)N(CCc4cccc(F)c4)C3)CC2)n1` (stereo unspecified), 14.7 µM (active).
The result for `COc1ccc(NC(=O)CNC(=O)Cn2ccc3ccccc3c2=O)c(OC)c1` reads “inactive”; that for `Cc1c(Cl)cccc1NC(=O)NCc1ccc(C)n1C`, “inactive”; that for `CCCC(C)c1nnc(NC(=O)C2CC(=O)N(c3ccc(OCC)cc3)C2)s1` (stereo unspecified), “inactive”.
On to `COc1cccc(NC(=O)NCCN2CCCCC2)c1`, for which the Potency entry was “inactive”.
The result for `Cc1ccc(OCc2n[nH]c(=S)n2-c2ccccc2)cc1` reads “inactive”; that for `Cc1nc2ccccc2c(=O)n1-c1ccc(Cl)cc1Cl`, “inactive”.
The result for `CC(=O)N1CCN(C(=O)Nc2cccc(C(F)(F)F)c2)CC1` reads “inactive”.
The result for `CC(C)NC(=O)C(c1ccc(F)cc1)N(C(=O)CCC(=O)Nc1ccccn1)c1ccccc1F` (stereo unspecified) reads “inactive”; that for `CCc1c(C)nc2cc(-c3cccs3)[nH]n2c1=O`, 2.08 µM (active).
`NCC(=O)c1cccc2ccc[n+]([O-])c12`: the Potency result is “inactive”.
On to `C=CCN(C(=O)Cn1ncc2c1-c1cc(C)ccc1OC2)c1ccccc1`, for which the Potency was 9.28 µM (active).
For `Cc1cc2ncn(CCCCOc3ccccc3)c2cc1C`, the Potency is 14.7 µM (active).
The result for `CCOC(=O)C1=C(COC(=O)[C@H](C)NS(=O)(=O)c2ccccc2F)NC(=O)NC1C` (stereo partly specified) reads “inactive”; that for `COc1cccc(CN2CCNC(=O)C2CC(=O)N(C)CCc2ccccn2)c1` (stereo unspecified), “inactive”.
The result for `CC(=O)NCC(=O)N1CCC(n2nccc2NC(=O)CCCc2ccccc2)CC1` reads “inactive”; that for `O=C(Nc1cccnc1Cl)c1cc(-c2ccccc2O)on1`, “inactive”; that for `Cc1nn(Cc2ccccc2)c(C)c1C(=O)NCCCN1CCCC1=O`, “inactive”.
The result for `CCc1c(C)c2ccc(OC3CCCCC3=O)cc2oc1=O` (stereo unspecified) reads “inactive”.
For `CN(C)CCNc1ccc(-c2n[nH]c(=O)c3ccccc23)cc1[N+](=O)[O-]`, the Potency entry was “inactive”.
The result for `CCOC(=O)c1ccc(NC(=O)CCn2c(=O)oc3ccccc32)cc1` reads “inactive”; that for `O=C(O)Cc1csc(-c2cccc(Oc3ccccc3)c2)n1`, “inactive”; that for `COc1ccccc1C(=O)NN1C(=O)C2C3C=CC(O3)C2C1=O` (stereo unspecified), “inactive”.
In the case of `O=C(Nc1ccccc1)C1CC(=O)n2c(nc3ccccc32)N1` (stereo unspecified), the Potency entry is “inactive”.
The result for `CCN(CC)C(=O)c1ccc(O)c(OC)c1` reads “inactive”; that for `Cc1nonc1C(=O)N/N=C/c1ccc(O)cc1`, 0.262 µM (active).
The result for `CCCCn1c(N)c(N(CC(C)C)C(=O)c2cnc(C)cn2)c(=O)[nH]c1=O` reads “inactive”; that for `Cc1ccc(-n2ncc3c2ncn2nc(-c4ccco4)nc32)c(C)c1`, “inactive”.
The result for `CCOc1ccc(S(=O)(=O)Nc2ccc(S(=O)(=O)Nc3cc(OC)ccc3OC)cc2)cc1` reads “inactive”; that for `Cc1cc(=O)oc2ccc(OCC(=O)O)cc12`, “inactive”.
Take `CCCCCCCN=C(C)c1ccccc1O`: the Potency entry was “inactive”.
The result for `CCOc1ccc(NC(=O)CCC(=O)N/N=C/c2ccc([N+](=O)[O-])s2)cc1` reads 4.15 µM (active); that for `CCCCn1c(N)c(N(CC(C)C)C(=O)c2ccc(-n3c(C)ccc3C)cc2)c(=O)[nH]c1=O`, “inactive”; that for `COc1ccc(S(=O)(=O)N2CCN(C(=S)NCC3CCCO3)CC2)cc1OC` (stereo unspecified), “inactive”.
As to `Cc1csc(NC(=O)CSc2nc(=O)cc(N)n2-c2ccc(F)cc2)n1`, the Potency result was “inactive”.
The result for `N#Cc1ccsc1NC(=O)CN1CCCCC1` reads “inactive”.
The result for `COc1ccccc1N(CC(=O)NC1CCCC1)C(=O)C1(C)CC(=O)N=C2C=CC(C)=CN21` (stereo unspecified) reads “inactive”.
The result for `O=C(O)/C=C\C(=O)Nc1ccc(OCc2ccccc2)cc1` reads 4.15 µM (active).
For `O=C(CC1SC(N2CCCC2)=NC1=O)Nc1ccc(C(=O)NCCc2ccc(F)cc2)cc1` (stereo unspecified), the Potency is 10.4 µM (active).
The result for `Cc1ccc([N+](=O)[O-])cc1S(=O)(=O)N1CCCN(C)CC1` reads “inactive”; that for `CC(C)[C@H](NC(=O)N1CCn2c1nc1ccccc12)C(=O)NC1CC1`, “inactive”; that for `O=C(NCc1cccs1)c1ccc(CS(=O)Cc2ccccc2Cl)o1` (stereo unspecified), “inactive”.
The result for `Cc1cccc(OCC(=O)Nc2ccc(NC(=O)c3ccco3)c(C)c2)c1` reads “inactive”.
The result for `COc1ccc(C(=O)NC2=NCCS2)c(OC)c1` reads “inactive”; that for `CCCOc1ccc(NC(=O)C2OC3OC(C)(C)OC3C3OC(C)(C)OC23)cc1` (stereo unspecified), 10.4 µM (active).
As to `CCCOc1ccc(C(=O)CCC(=O)OC(C)C(=O)Nc2ccc(NC(C)=O)cc2)cc1` (stereo unspecified), the Potency entry was “inactive”.
The result for `CCCOc1ccc(NC(=O)C2CCCNC2=O)cc1` (stereo unspecified) reads “inactive”; that for `CC(=O)c1ccc(N2CCN(C(=O)c3ccc(Cl)c(S(=O)(=O)NC4CC4)c3)CC2)c(F)c1`, “inactive”.
The result for `CC(C)OC(=O)c1ccc(COc2ccc3ccc(=O)oc3c2)o1` reads “inactive”; that for `O=C(CN(C(=O)c1csnn1)c1ccc(Br)cc1)NC1CCCC1`, “inactive”; that for `Cc1ccccc1CCN(CC(=O)NC1CCCCC1)C(=O)c1csnn1`, 11.7 µM (active).
The result for `Cc1ccc(CN(CC(=O)NC2CCCCC2)C(=O)c2csnn2)cc1` reads “inactive”; that for `Cc1cc(NC(=O)CCC(=O)N(CC(=O)NCC2CCCO2)c2ccccc2)no1` (stereo unspecified), “inactive”.
